Screens as filed in PubChem BioAssay.
Shown is part of a subset that was picked to be rich in hits.
Cruzain inh Det: qHTS Assay for Promiscuous and Specific Inhibitors of Cruzain (with detergent); 200,000 tested, 0.43% active; Cruzipain (Trypanosoma cruzi), P25779; purified cruzain, Z-FR-AMC fluorescence, 0.01% Triton; AID 1478, 2009; Potency, µM, hits mostly inhibitors; further: nearly all actives have a fitted effect of over 40% in size
Target sequence (P25779 123-467 limits assumed): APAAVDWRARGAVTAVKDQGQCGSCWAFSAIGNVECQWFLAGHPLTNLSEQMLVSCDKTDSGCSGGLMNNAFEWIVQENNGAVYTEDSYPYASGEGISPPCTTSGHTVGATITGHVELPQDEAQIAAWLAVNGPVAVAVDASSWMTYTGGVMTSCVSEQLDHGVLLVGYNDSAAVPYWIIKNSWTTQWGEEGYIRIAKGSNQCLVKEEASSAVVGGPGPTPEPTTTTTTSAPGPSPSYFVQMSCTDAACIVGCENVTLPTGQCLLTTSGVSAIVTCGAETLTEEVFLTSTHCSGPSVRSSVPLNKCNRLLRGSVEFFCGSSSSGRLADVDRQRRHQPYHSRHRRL
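Read-out: AMC fluorescence (360 nm excitation, 450 nm emission), four reads over 2 min, first-to-third difference used. Conditions: cruzain 1.5 nM, Z-FR-AMC 2 uM, pH 5.5 acetate, 5 mM DTT, 0.01% Triton X-100.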
Cruzain inh noDet: qHTS Assay for Promiscuous and Specific Inhibitors of Cruzain (without detergent); Potency, µM, actives largely listed as inhibitors; AID 1476, 2009; 200,000 tested, 2.3% active; Cruzipain (Trypanosoma cruzi), P25779; purified cruzain, Z-FR-AMC fluorescence, no detergent; further: nearly all actives have a fitted effect of over 40% in size
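Detergent-free condition (0.00005% Triton X-100) in acetate buffer pH 5.5 with DTT. 1.5 nM enzyme and compound were pre-mixed 15 min, then 2 uM Z-FR-AMC substrate added; reaction progress from fluorescence change between first and third reads (60 s).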
NS1 function inh: qHTS Assay for Inhibitors of Influenza NS1 Protein Function; Potency, µM (doses to about 46.1 µM); 270,000 tested, 0.4% active; calls by dose curve; further: actives are rising curves; nearly all actives have a fitted effect of over 50% in size
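Read-out: OD600 growth recovery of NS1-expressing budding yeast. Cells grown overnight at 30C in -URA glucose medium, washed, resuspended and diluted 1:100 in 2% galactose assay medium, pH 6.0. Same strain lacking NS1 served as positive control.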
NS1 inh valid: Assay for Inhibitors of Influenza NS1 Protein Function: Hit Validation. 1,400 tested, under 10 active. influenza NS1 function cell assay, 15-point titration. activity change, negative = inhibition, % at 32.9 µM. shares compounds with NS1 function inh; calls by dose curve
Of the large screens only hits and unclear results are named; the others gave an inactive call (follow-up assays come after a bar, where shown). Unless noted, the call rests on the fitted dose curve; in most records, active means well fitted curve in the direction sought with a large enough effect; inconclusive means small, poorly fitted or top-dose-only effect, or another doubt; inactive means no such curve, though single readings can be large; an effect the other way counts as inactive or inconclusive.

CCOc1cc(CNCCSc2nnnn2-c2ccccc2)cc(Cl)c1OC	none (no result: NS1 function inh)
O=C(N/N=C/c1ccc(Cl)c([N+](=O)[O-])c1)c1cc(-c2ccc3c4c(cccc24)CC3)n[nH]1	NS1 function inh 5µM (no result: Cruzain inh Det, Cruzain inh noDet) | NS1 inh valid inactive
O=C(Nc1nc(-c2ccccc2)cs1)c1ccc(S(=O)(=O)N2CCc3ccccc32)cc1	Cruzain inh noDet 6.3µM, NS1 function inh 5µM | NS1 inh valid inconclusive
Nc1cc(N)nc(SCC(=O)Nc2ccc3c(c2)OCCCO3)n1	NS1 function inh 1.8µM | NS1 inh valid inactive
N#C/C(=C\Nc1ccccc1SC(F)(F)F)c1nc(-c2ccc(F)cc2)cs1	none
O=C(CCCOc1ccc(Cl)cc1)N1CCCCC1	none
COc1ccccc1NC(=O)Cn1c(=O)n(CCc2c[nH]c3ccccc23)c(=O)c2cccnc21	Cruzain inh noDet 20µM, NS1 function inh 11µM | NS1 inh valid inactive
O=C(Nc1ccc(F)c(Cl)c1)C1CCN(S(=O)(=O)c2ccc3c(c2)CCCN3C(=O)C2CCC2)CC1	none (no result: NS1 function inh)
COc1ccccc1N1CCN(Cc2ccc(O)c3ncccc23)CC1	none
Cc1nc2cnc(N(C)C)nc2n(CCC#N)c1=O	none (no result: NS1 function inh)
CC1=NN(c2ccc(C(=O)OC(C)C)cc2)C(=O)/C1=C\C=C\c1ccco1	NS1 function inh 11µM | NS1 inh valid inactive
COc1cc(/C=C2\C(C)=C(C#N)c3nc(N)c(C#N)c(C)c32)ccc1OCC(=O)O	none (no result: Cruzain inh Det, Cruzain inh noDet)
O=C(CSc1nnnn1-c1ccccc1)CC(=O)Nc1ccc(Cl)cc1	Cruzain inh noDet inconclusive, NS1 function inh 2.5µM | NS1 inh valid inactive
Cn1c(CCN2CCCCC2)nc2cc(NS(=O)(=O)c3ccc(Cl)cc3)ccc21	NS1 function inh 0.89µM | NS1 inh valid inactive
CO[C@@H](CCOCc1ccccc1)C[C@H]1O[C@H](C(=O)OC(C)C)C=C[C@@H]1C	Cruzain inh noDet inconclusive (no result: NS1 function inh)
O=C(CCCOc1ccc(Cl)cc1)N1CCOCC1	NS1 function inh 11µM | NS1 inh valid inactive
CCOC(=O)c1sc(NC(=O)COC(=O)CNC(=O)c2ccco2)c(C(=O)OCC)c1C	Cruzain inh noDet inconclusive
Clc1ccc(CSCCc2ccncc2)cc1Cl	none
O=C(Cn1c(SCCOc2ccccc2Cl)nc2ccccc21)N1CCOCC1	none (no result: NS1 function inh)
CCOC(=O)C1=C(c2ccccc2)N=c2s/c(=C\c3ccc(O)cc3)c(=O)n2C1c1cccs1 (stereo not given)	Cruzain inh noDet 13µM, NS1 function inh 7.1µM | NS1 inh valid inactive
Cc1cc2nc(-c3ccc(SCC(=O)Nc4ccc5c(c4)OCCO5)nc3)[nH]c2cc1C	Cruzain inh noDet 16µM, NS1 function inh 1.3µM | NS1 inh valid inactive
NC(=O)CSc1oc(-c2ccco2)nc1S(=O)(=O)c1ccccc1	none (no result: Cruzain inh Det, Cruzain inh noDet)
C=CCSc1nc2c(N)ncnc2n1[C@@H]1O[C@H](CO)[C@@H](O)[C@@H]1O	none
O=C1C2C3C=CC(C2C(=O)N1CN1CCOCC1)C1C2C(=O)N(CN4CCOCC4)C(=O)C2C31 (stereo not given)	none
Nc1ccc(N=Nc2ccc(-c3ccc(O)cc3)cc2)c2ccc(S(=O)(=O)O)cc12	none
COc1cc2oc(=O)cc(-c3ccc(-c4ccc(NC(C)=O)cc4)cc3)c2c(OC)c1OC	none (no result: NS1 function inh)
CC(OC(=O)c1ccccc1)C(=O)NCCC1=CCCCC1 (stereo not given)	none (no result: Cruzain inh Det, Cruzain inh noDet)
COc1ccc(C2CC(c3ccccc3)=NN2C(=O)COC(=O)c2cccc(S(=O)(=O)N(C)C)c2)cc1 (stereo not given)	Cruzain inh noDet inconclusive
COc1ccc(CNc2ccnc(-c3ccc(N(C)C)cc3)n2)c(OC)c1	none (no result: NS1 function inh)
COCC1=C2c3ccccc3[C@H](C[N+](=O)[O-])C(C(=O)OC)(C(=O)OC)C[C@@H]2n2c(=O)n(-c3ccccc3)c(=O)n2C1	none (no result: NS1 function inh)
Cc1cc2cc(CNC(=O)c3ccc(Br)o3)ccc2[nH]1	none (no result: Cruzain inh Det, Cruzain inh noDet)
O=C(COC(=O)CCOc1ccccc1)Nc1ccc(Cl)cn1	none
C=C(C)C(=O)OCCCCCC	none (no result: NS1 function inh)
Cc1nc2ccc(NC(=O)N3CCCCC3)cc2nc1C	none
Cc1cc(C)c2nc(NC(=O)c3cccc(S(=O)(=O)N4CCc5ccccc54)c3)sc2c1	Cruzain inh noDet 4µM, NS1 function inh 18µM | NS1 inh valid inactive
CCOc1cc(/C=C2\SC(=Nc3ccccc3)N(c3ccccc3)C2=O)ccc1OCC(=O)O	Cruzain inh noDet inconclusive, NS1 function inh inconclusive | NS1 inh valid inactive
CCOc1ccc(OCC)c(NC(=O)C2CCN(c3nnc(-n4cccc4)s3)CC2)c1	none (no result: NS1 function inh)
O=C(Cn1nc(Cc2cccnc2)c2ccccc2c1=O)Nc1cccc(C(F)(F)F)c1	none (no result: NS1 function inh)
COc1ccc(-c2ccc(C#N)c(SCC(=O)NCCc3ccccc3)n2)cc1OC	none
COc1cccc(NS(=O)(=O)c2ccc3[nH]cc(C(=O)NCCC(C)C)c(=O)c3c2)c1	NS1 function inh 4.5µM | NS1 inh valid inactive
O=C(/C=C/c1ccc(Br)cc1)c1ccc(NC2=NCCCS2)cc1	Cruzain inh noDet inconclusive, NS1 function inh inconclusive | NS1 inh valid inconclusive
CCCC(=O)Nc1cccc2c1CCCC2	NS1 function inh 5.6µM | NS1 inh valid inactive
Cc1cc(=O)n2c(C(=O)Nc3ccc(Br)cc3)c(C(=O)Nc3ccccc3)sc2n1	none (no result: NS1 function inh)
N[C@@H](Cc1c[nH]c2cc([N+](=O)[O-])ccc12)C(=O)O	none
Cc1cc(=O)[nH]c2nnc(SCC(=O)Nc3ccc(OC(F)(F)F)cc3)n12	none (no result: NS1 function inh)
COC(=O)c1sccc1S(=O)(=O)N(CC(=O)NCc1ccc(C)cc1)c1ccccc1	none (no result: NS1 function inh)
CC1C(=O)N(c2ccc(S(=O)(=O)N(C)C)cc2)C1(/C=C/c1ccccc1)C(=O)NC1CCCC1 (stereo not given)	NS1 function inh 8.9µM | NS1 inh valid inactive
O=C(NCCSc1c(-c2ccccc2)[nH]c2ccccc12)c1cc2ccccc2oc1=O	Cruzain inh noDet inconclusive, NS1 function inh 11µM | NS1 inh valid inactive
CC(=O)c1ccc(NC(=O)c2ccc3c(c2)N(Cc2cccc(Cl)c2)C(=O)c2ccccc2S3=O)cc1 (stereo not given)	none (no result: NS1 function inh)
COc1cc(/C=C2\SC(=S)N(Nc3ncc(C(F)(F)F)cc3Cl)C2=O)ccc1O	Cruzain inh noDet inconclusive, NS1 function inh 4µM | NS1 inh valid inactive
C/C(=N\NC(=O)c1ccc(CN(C)S(=O)(=O)c2ccc(C)cc2)cc1)c1ccc(OC(F)F)cc1	none
CCCCc1n[nH]c2c1/C(=N/O)CC(c1ccccc1)C2 (stereo not given)	NS1 function inh inconclusive | NS1 inh valid inactive
Fc1ccc(CSc2ncnc3c2oc2ccccc23)cc1	none
CCOc1cc(C#N)c(NC(=O)CSc2nnnn2-c2ccc(OC)cc2)cc1OCC	Cruzain inh noDet inconclusive, NS1 function inh inconclusive | NS1 inh valid inactive
CCOC(=O)c1c(-c2ccc(C)cc2)csc1NC(=O)c1cc2ccccc2oc1=O	none
CCN1CCN(C(c2cccc(OC)c2)c2c(O)cc(C)n(Cc3ccco3)c2=O)CC1 (stereo not given)	Cruzain inh noDet inconclusive (no result: NS1 function inh)
ICCc1ccccc1	Cruzain inh noDet inconclusive (no result: NS1 function inh)
O=C(CN(Cc1ccco1)C(=O)Cn1nnc(-c2cccs2)n1)NCc1ccccc1	none
Cc1cc2c(cc1C)CSC(c1c(O)ccc3ccccc13)SC2	Cruzain inh noDet inconclusive
Cc1ccc2[nH]c(-c3ccc(F)cc3F)cc(=O)c2c1	none (no result: NS1 function inh)
CC(=O)c1cc(C(=O)Nc2cc(C)cc(C)c2)c2ccccn12	Cruzain inh noDet inconclusive (no result: NS1 function inh)
